# Measurements: article PMC7862700, “An all-to-all approach to the identification of sequence-specific readers for epigenetic DNA modifications on cytosine”
# Key:
# Experiment in all cases: DAPPL (digital affinity profiling via proximity ligation, sequencing); 10 mM Tris-HCl pH 7.5, 50 mM NaCl, 1 mM DTT, 4% glycerol, room temperature, 30 min; GST-TFs on glutathione beads, 16-mer random dsDNA library, 0.1% formaldehyde crosslink after washing; high values mean tight binding
# Settings in all cases: protein: recombinant; tags: N-terminal GST; dsDNA, one strand shown
# FLI1 = target: T1, FLI1 (Homo sapiens, UniProt Q01543 1-452)
# T1 sequence: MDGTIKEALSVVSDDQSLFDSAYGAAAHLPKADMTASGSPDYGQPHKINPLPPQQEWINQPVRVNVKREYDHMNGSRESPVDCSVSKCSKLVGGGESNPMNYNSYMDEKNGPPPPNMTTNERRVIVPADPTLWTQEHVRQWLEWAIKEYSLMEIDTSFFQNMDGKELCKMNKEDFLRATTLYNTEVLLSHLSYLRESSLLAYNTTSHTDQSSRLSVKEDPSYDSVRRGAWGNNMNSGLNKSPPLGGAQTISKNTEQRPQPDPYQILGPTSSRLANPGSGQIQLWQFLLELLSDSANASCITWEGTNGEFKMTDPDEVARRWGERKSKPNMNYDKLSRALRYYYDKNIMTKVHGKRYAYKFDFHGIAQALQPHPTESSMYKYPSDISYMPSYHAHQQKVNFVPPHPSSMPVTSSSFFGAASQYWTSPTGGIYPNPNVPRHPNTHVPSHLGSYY
# How it was run: (§1)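 After expression in yeast as GST fusions, human transcription factors were bound to glutathione beads, DNA-barcoded and mixed with a tag-only sample. The pools were incubated with 200 nmole of a 16-mer random double-stranded DNA library in Tris/NaCl/DTT/glycerol buffer (30 min, room temperature), washed and crosslinked with 0.1% formaldehyde. Proximity ligation with BsaI/T4 ligase ran for 1 h at 37 °C, before PCR amplification and sequencing on an Illumina NextSeq500. Binding signal is a hexamer's read frequency for a factor divided by its frequency for the tag-only sample.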
# ELK1 = target: T2, ELK1 (Homo sapiens, UniProt P19419 1-428)
# T2 sequence: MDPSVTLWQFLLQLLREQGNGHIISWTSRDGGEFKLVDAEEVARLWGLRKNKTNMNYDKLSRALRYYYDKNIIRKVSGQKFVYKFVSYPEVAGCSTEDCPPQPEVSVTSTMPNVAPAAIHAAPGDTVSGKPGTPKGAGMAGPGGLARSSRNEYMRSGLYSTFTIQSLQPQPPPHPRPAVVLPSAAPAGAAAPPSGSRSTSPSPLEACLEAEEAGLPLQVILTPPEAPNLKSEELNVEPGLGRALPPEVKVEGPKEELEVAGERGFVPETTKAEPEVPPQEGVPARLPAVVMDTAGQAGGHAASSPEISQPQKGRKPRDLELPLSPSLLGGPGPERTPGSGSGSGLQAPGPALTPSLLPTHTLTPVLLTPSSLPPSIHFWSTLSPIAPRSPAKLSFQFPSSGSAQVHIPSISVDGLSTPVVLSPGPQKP
# How it was run: as §1
# GABPA = target: T3, GABPA (Homo sapiens, UniProt Q06546 1-454)
# T3 sequence: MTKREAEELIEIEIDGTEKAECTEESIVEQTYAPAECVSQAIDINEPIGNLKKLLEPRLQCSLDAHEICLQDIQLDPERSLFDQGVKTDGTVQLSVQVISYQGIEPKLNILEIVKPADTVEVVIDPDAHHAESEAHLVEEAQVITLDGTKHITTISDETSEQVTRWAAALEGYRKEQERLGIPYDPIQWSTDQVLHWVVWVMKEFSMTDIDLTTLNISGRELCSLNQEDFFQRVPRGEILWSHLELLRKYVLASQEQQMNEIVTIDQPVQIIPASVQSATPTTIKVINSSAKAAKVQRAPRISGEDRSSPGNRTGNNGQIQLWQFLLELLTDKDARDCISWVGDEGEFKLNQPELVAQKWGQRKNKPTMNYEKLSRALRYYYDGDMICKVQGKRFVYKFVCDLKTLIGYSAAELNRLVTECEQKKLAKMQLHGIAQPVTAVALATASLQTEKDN
# How it was run: as §1
# ERG = target: T4, ERG (Homo sapiens, UniProt P11308 1-479)
# T4 sequence: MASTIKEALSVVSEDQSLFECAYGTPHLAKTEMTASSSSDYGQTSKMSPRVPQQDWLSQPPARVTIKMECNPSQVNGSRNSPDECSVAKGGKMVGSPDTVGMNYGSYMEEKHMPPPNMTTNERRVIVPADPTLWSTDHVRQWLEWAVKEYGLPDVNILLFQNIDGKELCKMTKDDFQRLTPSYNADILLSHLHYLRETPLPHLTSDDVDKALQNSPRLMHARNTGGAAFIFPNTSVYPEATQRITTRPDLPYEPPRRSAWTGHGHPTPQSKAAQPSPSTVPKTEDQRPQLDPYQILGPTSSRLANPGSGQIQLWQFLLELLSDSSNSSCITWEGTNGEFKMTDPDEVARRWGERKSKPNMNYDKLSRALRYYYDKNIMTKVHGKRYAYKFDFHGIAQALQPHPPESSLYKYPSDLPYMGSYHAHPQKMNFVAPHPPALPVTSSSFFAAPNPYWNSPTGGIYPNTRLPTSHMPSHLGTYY
# How it was run: as §1
# ELF1 = ELF1 (Homo sapiens, UniProt P32519 1-619)
# How it was run: as §1
# SPI1 = SPI1 (Homo sapiens, UniProt P17947 1-270)
# How it was run: as §1
# SPIB = SPIB (Homo sapiens, UniProt Q01892 1-262)
# How it was run: as §1
# ELK3 = target: T5, ELK3 (Homo sapiens, UniProt P41970 1-407)
# T5 sequence: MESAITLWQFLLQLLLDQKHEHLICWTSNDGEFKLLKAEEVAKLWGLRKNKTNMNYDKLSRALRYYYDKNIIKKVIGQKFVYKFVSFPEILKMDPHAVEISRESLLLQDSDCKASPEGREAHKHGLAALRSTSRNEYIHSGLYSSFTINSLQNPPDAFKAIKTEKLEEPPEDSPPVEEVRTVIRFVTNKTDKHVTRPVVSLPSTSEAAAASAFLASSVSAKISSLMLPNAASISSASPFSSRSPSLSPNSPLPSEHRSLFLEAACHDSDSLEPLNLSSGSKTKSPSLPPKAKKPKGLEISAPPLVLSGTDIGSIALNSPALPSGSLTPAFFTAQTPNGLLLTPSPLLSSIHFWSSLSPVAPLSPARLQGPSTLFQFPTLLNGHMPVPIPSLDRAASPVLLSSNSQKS
# How it was run: as §1
# FEV = target: T6, FEV (Homo sapiens, UniProt Q99581 1-238)
# T6 sequence: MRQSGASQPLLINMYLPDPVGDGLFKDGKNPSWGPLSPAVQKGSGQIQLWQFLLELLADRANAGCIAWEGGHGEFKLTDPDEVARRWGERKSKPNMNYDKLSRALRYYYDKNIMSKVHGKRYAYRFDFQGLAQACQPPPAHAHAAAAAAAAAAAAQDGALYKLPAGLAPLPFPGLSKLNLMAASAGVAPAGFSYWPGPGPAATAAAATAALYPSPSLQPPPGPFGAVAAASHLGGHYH
# How it was run: as §1
# ETV5 = ETV5 (Homo sapiens, UniProt P41161 1-510)
# How it was run: as §1
# SPIC = target: T7, SPIC (Homo sapiens, UniProt Q8N5J4 1-248)
# T7 sequence: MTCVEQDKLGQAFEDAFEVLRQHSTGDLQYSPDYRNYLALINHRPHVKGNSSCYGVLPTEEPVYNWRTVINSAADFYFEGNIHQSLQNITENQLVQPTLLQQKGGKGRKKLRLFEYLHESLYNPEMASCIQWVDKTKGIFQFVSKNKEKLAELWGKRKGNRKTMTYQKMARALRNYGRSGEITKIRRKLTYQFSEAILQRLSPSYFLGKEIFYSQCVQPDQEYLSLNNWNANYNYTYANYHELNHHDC
# How it was run: as §1
# ELF4 = ELF4 (Homo sapiens, UniProt Q99607 1-663)
# How it was run: as §1
# ELK4 = target: T8, ELK4 (Homo sapiens, UniProt P28324-2 1-405)
# T8 sequence: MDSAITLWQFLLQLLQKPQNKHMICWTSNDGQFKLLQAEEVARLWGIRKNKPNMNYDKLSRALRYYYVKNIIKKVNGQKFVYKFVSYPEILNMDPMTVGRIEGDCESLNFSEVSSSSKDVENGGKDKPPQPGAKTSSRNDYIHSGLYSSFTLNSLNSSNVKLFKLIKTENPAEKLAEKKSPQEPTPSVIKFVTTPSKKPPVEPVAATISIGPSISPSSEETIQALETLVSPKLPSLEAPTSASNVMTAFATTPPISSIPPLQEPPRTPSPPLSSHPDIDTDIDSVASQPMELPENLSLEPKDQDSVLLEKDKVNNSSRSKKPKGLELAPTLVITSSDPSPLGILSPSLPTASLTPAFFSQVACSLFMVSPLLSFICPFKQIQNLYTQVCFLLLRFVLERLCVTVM
# How it was run: as §1
# ETV2 = target: T9, ETV2 (Homo sapiens, UniProt O00321 1-342)
# T9 sequence: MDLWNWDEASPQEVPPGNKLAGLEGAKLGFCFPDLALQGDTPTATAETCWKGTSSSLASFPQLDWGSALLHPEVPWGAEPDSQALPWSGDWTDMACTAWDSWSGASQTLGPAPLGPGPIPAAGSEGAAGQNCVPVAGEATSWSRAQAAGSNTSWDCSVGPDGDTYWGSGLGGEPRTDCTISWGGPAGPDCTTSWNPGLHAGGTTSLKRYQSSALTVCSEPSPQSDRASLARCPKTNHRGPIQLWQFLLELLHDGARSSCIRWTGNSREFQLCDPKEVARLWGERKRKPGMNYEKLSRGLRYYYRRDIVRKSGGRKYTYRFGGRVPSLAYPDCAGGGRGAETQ
# How it was run: as §1
# ELF3 = target: T10, ELF3 (Homo sapiens, UniProt P78545 1-371)
# T10 sequence: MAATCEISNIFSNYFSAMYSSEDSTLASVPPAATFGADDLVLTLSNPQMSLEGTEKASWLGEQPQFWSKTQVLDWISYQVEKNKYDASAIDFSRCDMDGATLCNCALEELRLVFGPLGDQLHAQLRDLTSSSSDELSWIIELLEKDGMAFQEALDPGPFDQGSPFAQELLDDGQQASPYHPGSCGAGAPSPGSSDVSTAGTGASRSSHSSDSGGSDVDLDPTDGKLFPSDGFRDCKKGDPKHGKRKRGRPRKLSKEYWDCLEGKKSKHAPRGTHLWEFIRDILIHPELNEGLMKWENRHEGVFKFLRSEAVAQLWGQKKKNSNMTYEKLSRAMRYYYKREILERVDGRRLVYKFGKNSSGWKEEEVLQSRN
# How it was run: as §1
# ETV1 = ETV1 (Homo sapiens, UniProt P50549 1-477)
# How it was run: as §1
# EHF = target: T11, EHF (Homo sapiens, UniProt Q9NZC4 1-300)
# T11 sequence: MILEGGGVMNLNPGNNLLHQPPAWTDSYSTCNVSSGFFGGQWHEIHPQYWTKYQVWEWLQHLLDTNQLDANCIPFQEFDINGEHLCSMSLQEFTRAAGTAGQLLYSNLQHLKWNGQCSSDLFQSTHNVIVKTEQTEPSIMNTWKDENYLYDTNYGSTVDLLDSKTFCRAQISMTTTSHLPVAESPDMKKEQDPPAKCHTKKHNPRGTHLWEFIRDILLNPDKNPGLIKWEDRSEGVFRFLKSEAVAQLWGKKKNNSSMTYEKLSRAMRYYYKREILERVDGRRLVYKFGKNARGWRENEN
# How it was run: as §1
# Chain of SPIB (Q01892 whole entry): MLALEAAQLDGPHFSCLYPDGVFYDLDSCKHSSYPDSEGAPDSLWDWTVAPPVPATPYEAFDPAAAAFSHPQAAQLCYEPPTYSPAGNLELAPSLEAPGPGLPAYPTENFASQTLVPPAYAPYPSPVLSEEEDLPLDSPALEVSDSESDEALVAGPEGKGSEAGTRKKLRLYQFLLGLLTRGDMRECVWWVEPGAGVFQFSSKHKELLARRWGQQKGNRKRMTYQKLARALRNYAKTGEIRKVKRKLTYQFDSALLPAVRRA
# Chain of ETV5 (P41161 whole entry): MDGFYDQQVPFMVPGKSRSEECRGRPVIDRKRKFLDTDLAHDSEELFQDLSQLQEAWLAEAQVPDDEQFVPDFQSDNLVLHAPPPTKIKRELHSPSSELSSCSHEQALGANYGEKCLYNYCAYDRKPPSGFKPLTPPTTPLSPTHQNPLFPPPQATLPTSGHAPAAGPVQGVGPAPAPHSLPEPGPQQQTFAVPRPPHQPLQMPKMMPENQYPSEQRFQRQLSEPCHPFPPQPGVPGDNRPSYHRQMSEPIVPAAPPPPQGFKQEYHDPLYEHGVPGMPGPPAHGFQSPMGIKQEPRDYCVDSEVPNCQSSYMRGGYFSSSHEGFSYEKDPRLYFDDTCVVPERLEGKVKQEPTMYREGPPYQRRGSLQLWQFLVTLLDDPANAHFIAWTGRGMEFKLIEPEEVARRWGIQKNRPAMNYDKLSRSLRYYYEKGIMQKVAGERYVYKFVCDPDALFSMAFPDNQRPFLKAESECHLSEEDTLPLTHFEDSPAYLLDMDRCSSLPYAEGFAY
# Chain of ELF4 (Q99607 whole entry): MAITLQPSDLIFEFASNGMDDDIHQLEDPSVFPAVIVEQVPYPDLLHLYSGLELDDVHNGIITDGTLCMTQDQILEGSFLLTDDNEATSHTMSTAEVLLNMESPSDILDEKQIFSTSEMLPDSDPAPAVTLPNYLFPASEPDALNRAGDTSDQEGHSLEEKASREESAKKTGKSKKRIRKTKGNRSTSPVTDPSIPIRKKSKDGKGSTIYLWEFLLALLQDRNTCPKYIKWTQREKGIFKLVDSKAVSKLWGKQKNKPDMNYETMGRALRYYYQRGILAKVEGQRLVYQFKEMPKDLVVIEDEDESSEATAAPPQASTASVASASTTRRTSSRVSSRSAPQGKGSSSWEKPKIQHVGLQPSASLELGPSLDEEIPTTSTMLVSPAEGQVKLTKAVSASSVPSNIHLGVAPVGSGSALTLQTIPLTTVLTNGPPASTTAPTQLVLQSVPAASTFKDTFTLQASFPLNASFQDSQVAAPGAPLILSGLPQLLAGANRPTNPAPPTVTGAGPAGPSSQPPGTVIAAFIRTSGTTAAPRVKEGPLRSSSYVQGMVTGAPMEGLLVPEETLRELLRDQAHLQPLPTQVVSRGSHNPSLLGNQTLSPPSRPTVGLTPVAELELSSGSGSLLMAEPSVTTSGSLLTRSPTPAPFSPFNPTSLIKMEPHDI
# Chain of ELF1 (P32519 whole entry): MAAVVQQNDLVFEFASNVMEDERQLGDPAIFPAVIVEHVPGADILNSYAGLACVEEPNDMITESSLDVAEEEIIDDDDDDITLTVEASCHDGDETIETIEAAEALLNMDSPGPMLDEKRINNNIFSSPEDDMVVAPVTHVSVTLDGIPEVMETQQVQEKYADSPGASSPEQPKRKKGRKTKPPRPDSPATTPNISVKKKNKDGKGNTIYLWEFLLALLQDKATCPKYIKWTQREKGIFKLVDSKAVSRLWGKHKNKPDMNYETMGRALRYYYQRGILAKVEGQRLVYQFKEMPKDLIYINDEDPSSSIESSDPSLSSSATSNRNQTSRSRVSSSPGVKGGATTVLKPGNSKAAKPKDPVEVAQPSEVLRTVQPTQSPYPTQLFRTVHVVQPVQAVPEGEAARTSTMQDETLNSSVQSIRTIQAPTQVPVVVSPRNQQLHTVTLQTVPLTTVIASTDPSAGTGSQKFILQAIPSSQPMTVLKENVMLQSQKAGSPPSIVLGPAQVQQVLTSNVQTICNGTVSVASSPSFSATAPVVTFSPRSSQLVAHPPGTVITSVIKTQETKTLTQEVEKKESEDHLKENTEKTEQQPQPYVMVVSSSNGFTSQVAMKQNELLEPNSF
# Chain of ETV1 (P50549 whole entry): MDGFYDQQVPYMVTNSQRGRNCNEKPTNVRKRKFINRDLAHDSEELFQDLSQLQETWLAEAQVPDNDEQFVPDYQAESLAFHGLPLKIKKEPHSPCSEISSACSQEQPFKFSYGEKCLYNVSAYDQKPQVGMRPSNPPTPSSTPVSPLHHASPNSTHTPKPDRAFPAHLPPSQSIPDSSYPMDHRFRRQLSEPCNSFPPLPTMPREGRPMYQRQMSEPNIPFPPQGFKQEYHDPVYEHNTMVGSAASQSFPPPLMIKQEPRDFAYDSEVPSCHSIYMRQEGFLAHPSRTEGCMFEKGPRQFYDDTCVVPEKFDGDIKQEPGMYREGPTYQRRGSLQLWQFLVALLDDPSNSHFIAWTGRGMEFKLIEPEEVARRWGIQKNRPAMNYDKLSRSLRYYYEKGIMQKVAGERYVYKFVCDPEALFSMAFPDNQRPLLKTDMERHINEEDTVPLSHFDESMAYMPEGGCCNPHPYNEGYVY
Sequence,binding signal (FLI1),binding signal (ELK1),binding signal (GABPA),binding signal (ERG),binding signal (ELF1),binding signal (SPI1),binding signal (SPIB),binding signal (ELK3),binding signal (FEV),binding signal (ETV5),binding signal (SPIC),binding signal (ELF4),binding signal (ELK4),binding signal (ETV2),binding signal (ELF3),binding signal (ETV1),binding signal (EHF)
CAATCA,"1.11 fold enrichment (6-mer frequency, TF over GST control)","1.11 fold enrichment (6-mer frequency, TF over GST control)","1.24 fold enrichment (6-mer frequency, TF over GST control)","1.14 fold enrichment (6-mer frequency, TF over GST control)","1.19 fold enrichment (6-mer frequency, TF over GST control)","1.08 fold enrichment (6-mer frequency, TF over GST control)","1.1 fold enrichment (6-mer frequency, TF over GST control)","1.05 fold enrichment (6-mer frequency, TF over GST control)","1.11 fold enrichment (6-mer frequency, TF over GST control)","1.15 fold enrichment (6-mer frequency, TF over GST control)","1.19 fold enrichment (6-mer frequency, TF over GST control)","1.16 fold enrichment (6-mer frequency, TF over GST control)","1.04 fold enrichment (6-mer frequency, TF over GST control)","1.15 fold enrichment (6-mer frequency, TF over GST control)","1.12 fold enrichment (6-mer frequency, TF over GST control)","1.13 fold enrichment (6-mer frequency, TF over GST control)",
GCCAAT,"1.1 fold enrichment (6-mer frequency, TF over GST control)","1.02 fold enrichment (6-mer frequency, TF over GST control)","1.05 fold enrichment (6-mer frequency, TF over GST control)","1 fold enrichment (6-mer frequency, TF over GST control)","1.04 fold enrichment (6-mer frequency, TF over GST control)","1.01 fold enrichment (6-mer frequency, TF over GST control)","1.07 fold enrichment (6-mer frequency, TF over GST control)","1.11 fold enrichment (6-mer frequency, TF over GST control)","1.03 fold enrichment (6-mer frequency, TF over GST control)","1.09 fold enrichment (6-mer frequency, TF over GST control)","1.05 fold enrichment (6-mer frequency, TF over GST control)","1.12 fold enrichment (6-mer frequency, TF over GST control)","1.01 fold enrichment (6-mer frequency, TF over GST control)",,"1.2 fold enrichment (6-mer frequency, TF over GST control)","1.13 fold enrichment (6-mer frequency, TF over GST control)","1.03 fold enrichment (6-mer frequency, TF over GST control)"
GCGCCC,"1.07 fold enrichment (6-mer frequency, TF over GST control)","1.1 fold enrichment (6-mer frequency, TF over GST control)","1.11 fold enrichment (6-mer frequency, TF over GST control)","1.13 fold enrichment (6-mer frequency, TF over GST control)","1.11 fold enrichment (6-mer frequency, TF over GST control)",,"1.09 fold enrichment (6-mer frequency, TF over GST control)","1.18 fold enrichment (6-mer frequency, TF over GST control)","1.08 fold enrichment (6-mer frequency, TF over GST control)","1.04 fold enrichment (6-mer frequency, TF over GST control)","1.01 fold enrichment (6-mer frequency, TF over GST control)","1.19 fold enrichment (6-mer frequency, TF over GST control)","1.02 fold enrichment (6-mer frequency, TF over GST control)","1.02 fold enrichment (6-mer frequency, TF over GST control)",,"1.05 fold enrichment (6-mer frequency, TF over GST control)","1.03 fold enrichment (6-mer frequency, TF over GST control)"
